“And” between values parts separate entries of the source, which are not always exact repeats. Equal values may be shown once. In all, about 5,500 compounds went through this assay and about 2,000 (36%) were called active. Inconclusive results (about 18%) are left out. Cut-off read from the data, not from the text of the source: active = normalized growth mostly below about 0.91 (no sharp cut-off); inconclusive = no clear call, values can overlap the other calls; inactive = mostly above about 0.92. This is one part of the list.
Test: chemical genetic growth profiling, strain panel (AID 1159580);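 note: tested at 20 µM; growth read once vehicle control cultures reached saturation at 30 °C; 1 = growth at the plate median or of vehicle wells; lower values mean less growth of the strain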
Conditions: S. cerevisiae deletion strains, growth OD

Measured: normalized growth

COC1=C[C@@H]2[C@@H]3Cc4ccc(OC)c(O)c4[C@]2(CCN3C)CC1=O
inactive: locus YAL013W, strain DEP1, stronger effect = lower value 0.985 | locus YAL021C, strain ccr4, stronger effect = lower value 1.01 | locus YAL026C, strain drs2, stronger effect = lower value 1 | locus YAL030W, strain snc1, stronger effect = lower value 1 | locus YBL061C, strain skt5, stronger effect = lower value 1.01 | locus YBR009C, strain hhf1, stronger effect = lower value 1 | locus YBR021W, strain FUR4, stronger effect = lower value 1.04 | locus YBR023C, strain chs3, stronger effect = lower value 1 | locus YBR171W, strain sec66, stronger effect = lower value 0.983 | locus YBR229C, strain ROT2, stronger effect = lower value 0.961 | locus YBR231C, strain swc5, stronger effect = lower value 0.995 | locus YBR279W, strain paf1, stronger effect = lower value 0.991 | locus YCL011C, strain gbp2, stronger effect = lower value 1 | locus YCL016C, strain dcc1, stronger effect = lower value 0.977 | locus YCL029C, strain bik1, stronger effect = lower value 0.967 | locus YCL069W, strain vba3, stronger effect = lower value 1.01 | locus YCR088W, strain abp1, stronger effect = lower value 0.987 | locus YDL005C, strain med2, stronger effect = lower value 0.997 | locus YDL035C, strain GPR1, stronger effect = lower value 1 | locus YDL040C, strain nat1, stronger effect = lower value 1 | locus YDL074C, strain BRE1, stronger effect = lower value 0.952 | locus YDL101C, strain DUN1, stronger effect = lower value 0.972 | locus YDL134C, strain PPH21, stronger effect = lower value 0.981 | locus YDL185W, strain tfp1, stronger effect = lower value 0.929 | locus YDL192W, strain arf1, stronger effect = lower value 0.987 | locus YDR001C, strain nth1, stronger effect = lower value 1 | locus YDR069C, strain doa4, stronger effect = lower value 0.979 | locus YDR101C, strain arx1, stronger effect = lower value 1 | locus YDR137W, strain rgp1, stronger effect = lower value 0.972 | locus YDR150W, strain NUM1, stronger effect = lower value 0.971 | locus YDR159W, strain sac3, stronger effect = lower value 0.967 | locus YDR162C, strain NBP2, stronger effect = lower value 0.969 | locus YDR195W, strain ref2 0.967 | locus YDR297W, strain sur2, stronger effect = lower value 1 | locus YDR318W, strain mcm21, stronger effect = lower value 0.995 | locus YDR334W, strain swr1, stronger effect = lower value 0.984 | locus YDR335W, strain msn5, stronger effect = lower value 0.986 | locus YDR388W, stronger effect = lower value 0.984 | locus YDR392W, strain spt3, stronger effect = lower value 0.988 | locus YDR502C, strain sam2, stronger effect = lower value 0.986 | locus YEL003W, strain gim4, stronger effect = lower value 1 | locus YEL037C, strain rad23, stronger effect = lower value 0.999 | locus YEL061C, strain CIN8 (second series), stronger effect = lower value 0.999 | locus YEL061C, strain CIN8, stronger effect = lower value 0.982 | locus YER015W, strain faa2, stronger effect = lower value 0.986 | locus YER016W, strain bim1, stronger effect = lower value 1 | locus YER110C, stronger effect = lower value 0.969 | locus YER111C, strain swi4, stronger effect = lower value 1.01 | locus YER155C, strain BEM2 (second series), stronger effect = lower value 1.01 | locus YER155C, strain BEM2, stronger effect = lower value 1 | locus YER167W, strain BCK2, stronger effect = lower value 1 | locus YFR010W, strain ubp6, stronger effect = lower value 1.01 | locus YGL078C, strain dbp3, stronger effect = lower value 0.971 | locus YGL086W, strain mad1, stronger effect = lower value 0.99 | locus YGL167C, strain pmr1, stronger effect = lower value 0.986 | locus YGL173C, strain kem1, stronger effect = lower value 0.99 | locus YGL227W, strain vid30, stronger effect = lower value 1 | locus YGL240W, strain doc1, stronger effect = lower value 1 | locus YGL248W, strain PDE1, stronger effect = lower value 0.972 | locus YGL253W, strain hxk2, stronger effect = lower value 1.01 | locus YGR078C, strain PAC10, stronger effect = lower value 0.965 | locus YGR135W, strain pre9, stronger effect = lower value 0.959 | locus YGR229C, strain SMI1, stronger effect = lower value 0.974 | locus YGR252W, strain gcn5, stronger effect = lower value 1 | locus YHR013C, strain ard1, stronger effect = lower value 0.962 | locus YHR027C, strain rpn1, stronger effect = lower value 0.992 | locus YHR030C, strain SLT2, stronger effect = lower value 1 and 1.03 | locus YHR079C, strain IRE1 (second series), stronger effect = lower value 0.987 | locus YHR079C, strain IRE1, stronger effect = lower value 1.03 | locus YHR094C, strain hxt1, stronger effect = lower value 0.978 | locus YHR129C, strain ARP1, stronger effect = lower value 0.996 | locus YHR142W, strain chs7, stronger effect = lower value 0.999 | locus YHR200W, strain rpn10, stronger effect = lower value 0.975 | locus YIL066C, strain RNR3, stronger effect = lower value 0.972 | locus YIL073C, strain SPO22, stronger effect = lower value 1.03 | locus YIL125W, strain kgd1, stronger effect = lower value 0.968 | locus YIR030C, strain dcg1, stronger effect = lower value 0.989 | locus YJL092W, strain hpr5, stronger effect = lower value 0.997 | locus YJL095W, strain BCK1 (second series), stronger effect = lower value 1 | locus YJL095W, strain BCK1, stronger effect = lower value 0.963 and 1.03 | locus YJL115W, strain asf1, stronger effect = lower value 1.01 | locus YJL129C, strain trk1, stronger effect = lower value 0.977 | locus YJL134W, strain LCB3, stronger effect = lower value 0.989 | locus YJL154C, strain vps35, stronger effect = lower value 0.988 | locus YJL164C, strain tpk1, stronger effect = lower value 0.997 | locus YJL166W, strain qcr8, stronger effect = lower value 1 | locus YJL168C, strain set2, stronger effect = lower value 0.982 | locus YJL187C, strain SWE1 (second series), stronger effect = lower value 0.958 | locus YJR043C, strain POL32, stronger effect = lower value 1.03 | locus YJR066W, strain TOR1, stronger effect = lower value 0.97

From PubChem BioAssay AID1159580 (chemical genetic matrix, 2015)
